{"source": "PubChem BioAssay (NCI)", "note": "The panel holds about 83,000 compounds, 20% with a hit somewhere; the sample as a whole holds those more often.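 96-well plates, one dose, 48 hours. Percent growth reported; active if below 10.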 Calls of active or inactive are those of the source.", "data": [{"system": "HOP-92 NSCLC", "assay": "NCI-60 one-dose screen, 48 h (100 = growth as untreated, 0 = no growth, -100 = all killed)", "conditions": "10 µM unless noted", "experimental": "Growth inhibition of the HOP-92 human Non-Small Cell Lung tumor cell line is measured as a screen for anti-cancer activity. Cells are grown in 96 well plates and exposed to the test compound for 48 hours. Compounds are tested at a single concentration, which is 10^-5 M for most compounds. The reported endpoint is percent growth (GI% or GIPRCNT), where numbers from 0 - 100% represent growth inhibition, and numbers from -100% - 0 represent cell death. For example, a value of 40 represents 60% growth inhibition. A value of 0 means no net growth occurred over the course of the experiment. A value of -40 indicates 40% of cells at the beginning of the experiment died by the end of the experiment. A value of -100 means all cells are dead at the end of the experiment.\nNCI-60 Human Tumor Cell Lines Screen was performed using the standard one-dose NCI protocol, which is described in more detail at https://dtp.cancer.gov/discovery_development/nci-60/default.htm.\nCompounds with GIPRCNT values below 10 were considered active. Activity score was based on GIPRCNT using the following formula: […]\nScore is 0 for GIPRCNT values of 100 or above, 50 for GIPRCNT values of 0, and 100 for GIPRCNT values of -100.", "values": [{"smiles": "Cc1ccc(Nc2cc(=S)nc(N)[nH]2)cc1C", "growth": "75.7% (inactive)"}, {"smiles": "CC(C)(C)OC(=O)N1CCN(c2ccc(N)cc2)C(=O)C1", "growth": "127% (inactive)"}, {"smiles": "C#Cc1cccc(NC(=O)Nc2ccc(NC(=O)CCl)cc2)c1", "growth": "-66.5% [8.25 µM] (active)"}, {"smiles": "O=C(O)C(/C=C/c1ccco1)=N\\Nc1nc(-c2ccc(Cl)cc2)cs1", "growth": "51.8% (inactive)"}, {"smiles": "Cc1nn(-c2ccccc2)c(N2CCOCC2)c1/C=N/N=c1\\sc2ccccc2n1C", "growth": "53% (inactive)"}, {"smiles": "COc1ccc(/C(=C\\c2ccccc2)C(=O)O)cc1OC", "growth": "97.9% (inactive)"}, {"smiles": "CN(C)C(=O)c1cc2cnc(Nc3ccc(-c4csc5c(=O)cc(N6CCOCC6)oc45)cc3)nc2n1C1CCCC1", "growth": "-3.68% (active)"}, {"smiles": "Nc1c(Cl)cc([N+](=O)[O-])cc1Br", "growth": "74.8% (inactive)"}, {"smiles": "COc1ccc(/C=C/C(=O)c2ccc(OC)c(OC)c2)cc1O", "growth": "29.1% (inactive)"}, {"smiles": "C=C1C(=O)O[C@H]2[C@H]1CC/C(CNC(=O)/C=C/c1ccccc1F)=C\\CC[C@@]1(C)O[C@@H]21", "growth": "-28.2% (active)"}, {"smiles": "CCN(CCNc1cc(OC)cc2cccnc12)CCc1ccccc1", "growth": "77.2% (inactive)"}, {"smiles": "CC(=O)c1c(C)[nH]c(-c2nc3ccc(N4CCN(C)CC4)cc3[nH]2)c1-c1ccccc1", "growth": "29.8% (inactive)"}, {"smiles": "BrC(Br)(Br)c1cnc2ccccc2n1", "growth": "7.52% (active)"}, {"smiles": "COc1ccc(C(O)c2cc3c(N)c(C(=O)Nc4ccccc4)sc3nc2C)cc1", "note": "(stereo not given)", "growth": "30.3% (inactive)"}, {"smiles": "CCOc1cc(CNc2ccc(N3CCOCC3)c(C(=O)O)c2)ccc1OC", "growth": "110% (inactive)"}, {"smiles": "O=C(/C=C\\c1ccc(OCCCCCC[P+](c2ccccc2)(c2ccccc2)c2ccccc2)cc1)c1ccc2c(c1)OCCO2", "growth": "-29.2% (active)"}, {"smiles": "CC(C)(C)OC(=O)N1C/C(=C\\c2ccoc2)C(=O)/C(=C/c2ccoc2)C1", "growth": "100% (inactive)"}, {"smiles": "CC(=O)NCCCS(=O)(=O)O", "growth": "82.2% (inactive)"}, {"smiles": "COc1ccc(/C=C2\\COc3ccc(-c4ccccc4)cc3C2=O)cc1O", "growth": "-1.71% (active)"}, {"smiles": "COc1ccc(-c2nc(SCCC(C)C)nc(N/N=C(/C)c3ccc(C)cc3)c2C#N)cc1", "growth": "62.2% (inactive)"}, {"smiles": "CCCCCCCCOc1ccc(/C=N/Nc2cc(C)nc3ccc(Cl)cc23)cc1", "growth": "67.3% (inactive)"}, {"smiles": "CCCCCCCCCCN=C(N)N=C(N)N", "growth": "21.2% (inactive)"}, {"smiles": "COc1ccc(C(=O)c2cc(C)c(OC)c(C)c2)c(OC)c1N(C(=O)C(Cl)Cl)C(=O)C(Cl)Cl", "growth": "2.49% (active)"}, {"smiles": "COc1ccc(-c2ncc(-c3ccccc3)[nH]2)cc1OC", "growth": "93% (inactive)"}, {"smiles": "Cc1c([N+](=O)[O-])cc(C(C)(C)C)cc1[N+](=O)[O-]", "growth": "96.4% (inactive)"}, {"smiles": "COc1cc(C2CC(c3cccc(Nc4ccncc4)c3)=NN2C(C)=O)cc(OC)c1OC", "note": "(stereo not given)", "growth": "70.1% (inactive)"}, {"smiles": "Clc1ccc(N2N=C(c3cccc(Nc4ccncc4)c3)CC2c2ccccc2)cc1", "note": "(stereo not given)", "growth": "67.7% (inactive)"}, {"smiles": "COc1cc2nc(-c3ccc(C(F)(F)F)cc3)cc(OCCCN3CCCCC3)c2cc1OC", "growth": "27.9% (inactive)"}, {"smiles": "COc1ccc(C(=O)c2cc3c(N)c(C(=O)Nc4cccc(Cl)c4C)sc3nc2C)cc1", "growth": "27.7% (inactive)"}, {"smiles": "O=S(=O)(NCCNc1nccc(-c2c(-c3ccc(F)c(O)c3)nc3sccn23)n1)c1ccccc1", "growth": "63.9% (inactive)"}, {"smiles": "CC(=O)N1N=C(c2cccc(Nc3ccncc3)c2)CC1c1ccc2c(c1)OCO2", "note": "(stereo not given)", "growth": "72.1% (inactive)"}, {"smiles": "COc1cc(/C=N/NC(=O)c2ccccc2Nc2cccc(C(F)(F)F)c2)ccc1O", "growth": "67.6% (inactive)"}, {"smiles": "C=C(C)[C@@H]1CC[C@]2(CO)CC[C@]3(C)[C@H](CC[C@@H]4[C@@]5(C)CCCNC(C)(C)[C@@H]5CC[C@]43C)[C@@H]12", "growth": "82% (inactive)"}, {"smiles": "O=S(=O)(NCCNc1nccc(-c2c(-c3cccc(F)c3)nc3occn23)n1)c1cccc2ccccc12", "growth": "47% (inactive)"}, {"smiles": "O=C(/C=C/c1ccc[nH]1)c1ccc(-n2ccc(C(F)(F)F)n2)cc1", "growth": "96.3% (inactive)"}, {"smiles": "Cc1c2c(cc[n+]1Cc1ccccc1)c1ccc(OCc3ccccc3)cc1n2Cc1ccccc1", "growth": "-67.9% (active)"}, {"smiles": "COc1cc(Nc2cc(O)c3c(=O)cc(-c4ccccc4)oc3c2)cc(OC)c1", "growth": "79.5% (inactive)"}, {"smiles": "COc1ccncc1C#Cc1cncc(C(=O)Nc2ccc(CN3CCN(C)CC3)c(C(F)(F)F)c2)c1", "growth": "-2.19% (active)"}, {"smiles": "CCc1c(Nc2ccc(C)cc2)[nH]c(N)nc1=S", "growth": "108% (inactive)"}, {"smiles": "CC(C)Cc1ccc(C(C)C(=O)NCc2c[nH]c3ccc(Cl)cc23)cc1", "note": "(stereo not given)", "growth": "79.8% (inactive)"}]}]}
